Screens (PubChem)
Only some compounds are listed: those with a hit (about 11% of all), similar ones and a draw of the others.
BAZ2B block: blocks human BAZ2B; Q9UIF8; AlphaScreen BAZ2B-H3K14Ac peptide displacement; Potency, µM (highest dose often 114 µM), without a hit: at the top dose activity change, negative = inhibition, hits mostly inhibitors; hit rate 4.4% among 360,000; AID 504333; note: % is set by controls: 0 for no effect and ±100 for the full control effect; nearly all actives have a fitted effect of over 60% in size
Target sequence (Q9UIF8 whole entry, looked up): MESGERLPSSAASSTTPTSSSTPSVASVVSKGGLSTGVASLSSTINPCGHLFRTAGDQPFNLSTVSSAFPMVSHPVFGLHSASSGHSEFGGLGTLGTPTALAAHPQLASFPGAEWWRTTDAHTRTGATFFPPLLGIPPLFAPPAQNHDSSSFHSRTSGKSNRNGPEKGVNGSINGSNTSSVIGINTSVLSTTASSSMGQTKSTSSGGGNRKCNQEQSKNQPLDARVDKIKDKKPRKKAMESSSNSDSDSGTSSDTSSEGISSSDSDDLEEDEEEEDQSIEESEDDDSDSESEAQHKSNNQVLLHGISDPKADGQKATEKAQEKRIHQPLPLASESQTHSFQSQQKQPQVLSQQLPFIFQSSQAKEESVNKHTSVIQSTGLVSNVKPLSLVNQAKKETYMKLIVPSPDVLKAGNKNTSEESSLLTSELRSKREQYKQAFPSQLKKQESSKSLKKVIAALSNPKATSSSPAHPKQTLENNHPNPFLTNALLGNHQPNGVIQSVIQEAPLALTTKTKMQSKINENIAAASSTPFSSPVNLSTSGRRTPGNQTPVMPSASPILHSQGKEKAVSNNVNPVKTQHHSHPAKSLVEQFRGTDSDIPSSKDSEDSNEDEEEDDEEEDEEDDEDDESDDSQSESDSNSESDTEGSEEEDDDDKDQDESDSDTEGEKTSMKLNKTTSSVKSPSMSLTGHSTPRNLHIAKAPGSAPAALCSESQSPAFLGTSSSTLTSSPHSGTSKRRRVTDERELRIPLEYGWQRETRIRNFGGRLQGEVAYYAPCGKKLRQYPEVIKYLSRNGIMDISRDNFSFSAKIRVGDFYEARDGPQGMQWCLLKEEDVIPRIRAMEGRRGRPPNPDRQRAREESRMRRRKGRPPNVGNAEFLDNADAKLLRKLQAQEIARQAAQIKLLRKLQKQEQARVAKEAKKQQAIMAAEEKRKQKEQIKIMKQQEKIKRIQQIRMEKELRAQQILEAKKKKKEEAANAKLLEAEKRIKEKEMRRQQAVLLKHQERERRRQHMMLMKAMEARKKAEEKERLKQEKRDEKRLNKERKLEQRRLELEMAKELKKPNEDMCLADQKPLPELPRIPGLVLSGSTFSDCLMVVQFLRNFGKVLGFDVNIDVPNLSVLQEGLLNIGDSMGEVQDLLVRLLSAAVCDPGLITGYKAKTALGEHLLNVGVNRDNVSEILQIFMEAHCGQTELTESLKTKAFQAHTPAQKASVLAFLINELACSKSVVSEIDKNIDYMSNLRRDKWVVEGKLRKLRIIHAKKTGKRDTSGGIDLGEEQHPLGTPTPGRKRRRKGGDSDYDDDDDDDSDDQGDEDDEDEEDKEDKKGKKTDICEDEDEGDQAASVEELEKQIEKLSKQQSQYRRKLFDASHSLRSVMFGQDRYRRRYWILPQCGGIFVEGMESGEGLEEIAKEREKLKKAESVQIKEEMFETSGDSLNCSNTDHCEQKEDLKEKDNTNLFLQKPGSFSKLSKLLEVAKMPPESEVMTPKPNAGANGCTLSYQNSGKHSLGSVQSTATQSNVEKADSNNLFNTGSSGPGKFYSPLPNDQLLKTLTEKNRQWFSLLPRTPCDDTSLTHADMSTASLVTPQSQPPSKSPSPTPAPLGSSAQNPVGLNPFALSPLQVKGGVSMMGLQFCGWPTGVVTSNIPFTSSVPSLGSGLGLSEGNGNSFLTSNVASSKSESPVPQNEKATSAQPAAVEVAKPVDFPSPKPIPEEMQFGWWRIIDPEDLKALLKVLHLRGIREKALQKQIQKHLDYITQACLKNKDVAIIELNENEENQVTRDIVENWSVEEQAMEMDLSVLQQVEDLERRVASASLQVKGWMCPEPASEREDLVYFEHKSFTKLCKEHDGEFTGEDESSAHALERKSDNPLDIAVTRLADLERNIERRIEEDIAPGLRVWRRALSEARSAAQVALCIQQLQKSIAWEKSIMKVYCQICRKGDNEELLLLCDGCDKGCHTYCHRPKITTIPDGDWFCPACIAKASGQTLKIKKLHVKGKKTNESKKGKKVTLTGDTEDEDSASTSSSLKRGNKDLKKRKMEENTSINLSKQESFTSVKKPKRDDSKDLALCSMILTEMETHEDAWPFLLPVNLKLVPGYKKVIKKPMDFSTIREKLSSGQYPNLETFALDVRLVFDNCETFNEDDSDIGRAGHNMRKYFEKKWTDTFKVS
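Multi-concentration screen (max 110 uM) measuring displacement of acetylated histone H3 peptide from BAZ2B by AlphaScreen, using 50 nM protein, 50 nM peptide and 10 ug/mL streptavidin donor plus Ni-chelate acceptor beads.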
G9a inh: inhibitors of human histone lysine methyltransferase G9a. Q96KQ7. hit rate 8.8% among 350,000. G9a H3K9 monomethylation, AlphaScreen, 2 h. Potency, µM (series often up to 102 µM), for inactives: at the highest dose activity, negative = inhibition, usual class: inhibitors. AID 504332; note: % is set by controls: 0 for no effect and ±100 for the full control effect; nearly all actives have a fitted effect of over 75% in size
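Compounds were preincubated with 20 nM G9a for 15 min, after which biotinylated H3K9 peptide (500 nM) and SAM (20 uM) started a 2 h room-temperature reaction. Monomethylated product was quantified by antibody-based AlphaScreen chemiluminescence.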
JMJD2A Tudor inh: inhibitors of human JMJD2A Tudor domain. O75164. hit rate 4.4% among 390,000. Potency, µM (top dose mostly 114 µM), for the others: top-dose activity change, negative = inhibition, hits mostly inhibitors. AlphaScreen JMJD2A-Tudor / H3K4me3 peptide binding; note: % is set by controls: 0 for no effect and ±100 for the full control effect; nearly all actives have a fitted effect of over 50% in size
HP1b chromo inh: blocks HP1-beta chromodomain binding to methylated histone tails; P83916; AlphaScreen HP1-beta / biotin-H3K9me3 peptide binding; Potency, µM (top dose mostly 114 µM), for the others: at the highest dose activity change, negative = inhibition, most hits filed as inhibitors; hit rate 0.56% among 390,000; note: nearly all actives have a fitted effect of over 70% in size
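Compound inhibition of the preformed complex between 50 nM HP1-beta and 50 nM biotinylated H3K9me3 peptide was read by AlphaScreen. Buffer was PBS pH 7.4 with 0.01% Tween-20. Incubations ran 30 min at room temperature, with 10 ug/mL donor/acceptor beads.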
L3MBTL1 inh: L3MBTL1 (human) inhibition. Q9Y468. AlphaScreen L3MBTL1–H3K9me1 peptide binding. AID 485360. Potency, µM (top dose mostly 57.1 µM), inactives show at the top dose activity, negative = inhibition, hits mostly inhibitors. hit rate 0.66% among 230,000; note: % is set by controls: 0 for no effect and ±100 for the full control effect; nearly all actives have a fitted effect of over 60% in size
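Displacement of a biotinylated histone H3(1-15) peptide monomethylated at Lys9 (75 nM) from L3MBTL1 (50 nM) was measured by AlphaScreen after a 30 min room-temperature compound incubation; cefsulodin titration served as intraplate control.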
Starred values were filed as active, the others as inactive; ! = a repeat was not active; [ ] = another dose, or the depositor's remark. Calls come from the whole dose curve; as a rule, active = well fitted inhibition curve with a large enough effect; inconclusive = small, poorly fitted or top-dose-only effect; inactive = no such curve, though single readings can be large or run the other way. Potency is the fitted concentration of half-maximal effect.

Screening CSc1nnc(-c2ccccc2)n1C returned BAZ2B block -2%, G9a inh 28%[59 µM], JMJD2A Tudor inh -8%, HP1b chromo inh 9% and L3MBTL1 inh -2%.
COc1cc(C2NC(=O)c3c(sc4c3CCN(C)C4)N2)ccc1OC(=O)c1ccccc1 (stereo not given) was read as BAZ2B block -25%, G9a inh 10µM*, JMJD2A Tudor inh -34% and HP1b chromo inh -4%.
Screening O=C(Nc1ccc(N2CCCCC2)cc1)c1ccc2ccccc2n1 returned BAZ2B block inconclusive, G9a inh 28µM*, JMJD2A Tudor inh 20µM* and HP1b chromo inh inconclusive.
`Cc1ccc(C)c(-n2c(-c3csc(C)c3C)n[nH]c2=S)c1` gave BAZ2B block -30%, G9a inh inconclusive, JMJD2A Tudor inh 25µM*, HP1b chromo inh 15% and L3MBTL1 inh -6%.
CCOc1ccc(NC(=O)CC2C(=O)N(c3ccc(C)cc3)C(=O)N2C2CCCCC2)cc1 (stereo not given) was read as BAZ2B block -9%, G9a inh -22%[59 µM], JMJD2A Tudor inh -23% and HP1b chromo inh 21%.
OCCCc1n[nH]c(=S)n1-c1ccccc1 was read as BAZ2B block -28%, G9a inh inconclusive, JMJD2A Tudor inh 1%, HP1b chromo inh 40% and L3MBTL1 inh -8%.
NC(=O)c1ccc[n+](CC(=O)c2cccc([N+](=O)[O-])c2)c1 was read as BAZ2B block 2%, G9a inh -13%, JMJD2A Tudor inh -5% and HP1b chromo inh 43%.
`Cc1cc(Cl)ccc1OCC(=O)OCC(=O)N1CCC(C(N)=O)CC1` gave BAZ2B block -2%, G9a inh -9%[12.7 µM], JMJD2A Tudor inh 7%, HP1b chromo inh 33% and L3MBTL1 inh 1%.
`O=c1/c(=C/c2ccco2)sc2nc(-c3ccccc3Br)nn12` gave BAZ2B block 45µM*, G9a inh 22µM*, JMJD2A Tudor inh 50µM*, HP1b chromo inh 8.9µM* and L3MBTL1 inh inconclusive.
Cc1c(C)n(Cc2ccccc2)c2ccc(C(=O)O)cc12 was read as JMJD2A Tudor inh -19% and HP1b chromo inh -26%.
O=C1CCc2cc(S(=O)(=O)Nc3cccc(C(F)(F)F)c3)ccc2N1 was read as JMJD2A Tudor inh -10%.
Screening CC(C)CC(=O)/C(=C\c1ccc(Cl)cc1Cl)n1cncn1 returned BAZ2B block -4%, G9a inh 79µM*, JMJD2A Tudor inh -18%, HP1b chromo inh 35% and L3MBTL1 inh -13%.
For CCOC(=O)c1nc(NCc2ccc(Cl)cc2)c2c(C)noc2n1 the results were BAZ2B block -1%, G9a inh -3%[59 µM], JMJD2A Tudor inh -11% and HP1b chromo inh 18%[57 µM].
For CCCN1CCc2[nH]c(=S)[nH]c(=O)c2C1 the results were BAZ2B block 14%, G9a inh 32µM*, JMJD2A Tudor inh inconclusive, HP1b chromo inh 21% and L3MBTL1 inh 36%.
COc1cccc(CNC(=O)Cn2c(=O)ccc3cc(S(=O)(=O)N4CCC(C)CC4)ccc32)c1 was read as BAZ2B block -27%, G9a inh -4%[59 µM], JMJD2A Tudor inh -21% and HP1b chromo inh 9%[57 µM].
`Cc1ccc2c(c1)N(C(=O)C1CCN(S(=O)(=O)c3c(C)noc3/C=C/c3ccccc3F)CC1)CCO2` gave BAZ2B block -12%, G9a inh -3%[59 µM], JMJD2A Tudor inh -19% and HP1b chromo inh 14%[57 µM].
Screening CN1CCN(C(=O)NC2CCCCC2)CC1 returned BAZ2B block 50µM*, G9a inh 8.9µM*, JMJD2A Tudor inh 8.9µM*, HP1b chromo inh inconclusive and L3MBTL1 inh -27%.
For CCOC(=O)C1CCCN(CC(O)COc2ccc(OC)cc2C(C)(C)C)C1 (stereo not given) the results were BAZ2B block 50µM*, G9a inh 13µM*, JMJD2A Tudor inh inconclusive, HP1b chromo inh 7.9µM* and L3MBTL1 inh -2%.
For O=C(CCN1CCN(c2ccc([N+](=O)[O-])cc2)CC1)c1ccc(Cl)cc1 the results were BAZ2B block inconclusive, G9a inh 14µM*, JMJD2A Tudor inh inconclusive and HP1b chromo inh 3%.
COc1ccc(NC(=O)CSc2n[nH]c(-c3ccco3)n2)cc1 was read as BAZ2B block inconclusive, G9a inh -2%[12.7 µM], JMJD2A Tudor inh -6%, HP1b chromo inh 56% and L3MBTL1 inh 15%.
For Cc1ccc(OCc2nc(C#N)c(NCCCn3ccnc3)o2)cc1 the results were BAZ2B block 50µM*, G9a inh inconclusive, JMJD2A Tudor inh 8%[11.4 µM], HP1b chromo inh -20% and L3MBTL1 inh -4%.
CCN(CC)c1ccc(C(=S)NC2CCCCC2)cc1 was read as BAZ2B block 22µM*, G9a inh -147%[59 µM], JMJD2A Tudor inh inconclusive, HP1b chromo inh 32µM* and L3MBTL1 inh -19%.
Screening CCC(=O)N1CCc2cc(S(=O)(=O)CCC(=O)Nc3cc(Cl)ccc3OC)ccc21 returned G9a inh 13µM*, JMJD2A Tudor inh 14µM* and HP1b chromo inh 8%.
For CCOc1ccc(NS(=O)(=O)c2cc3c(cc2C)N(C)CCO3)cc1 the results were BAZ2B block -32%, G9a inh 0%, JMJD2A Tudor inh inconclusive, HP1b chromo inh -13% and L3MBTL1 inh -8%.
`Nc1ccc(/C=C/C(=O)c2ccco2)cc1` gave BAZ2B block 2%, G9a inh 0%[59 µM], JMJD2A Tudor inh -10%, HP1b chromo inh 37% and L3MBTL1 inh -9%.
CCOc1ccc(NCCC(O)c2ccc(F)cc2)cc1 (stereo not given) was read as BAZ2B block 50µM*, G9a inh -33%[2.33 µM], JMJD2A Tudor inh inconclusive and HP1b chromo inh inconclusive.
`O=C(O)/C=C/C(=O)Nc1c(F)cccc1F` gave BAZ2B block 0%, G9a inh 50µM*, JMJD2A Tudor inh -6%, HP1b chromo inh 60% and L3MBTL1 inh 1%.
For Cc1c(NC(=S)NC(=O)c2cccc(Br)c2)c(=O)n(-c2ccccc2)n1C the results were BAZ2B block 1%, JMJD2A Tudor inh -10%, HP1b chromo inh 6% and L3MBTL1 inh 1%.
COc1cc2cccc(OC)c(=O)c2c(OC)c1OC was read as BAZ2B block -17%, G9a inh 50µM*, JMJD2A Tudor inh -7%, HP1b chromo inh 22% and L3MBTL1 inh -5%.
